Compound activity: PubChem BioAssay, National Center for Advancing Translational Sciences (NCATS)
The entries come from a sample that favours hits as a whole.
HT1080NT lethal: kills 2HG-producing HT-1080-NT fibrosarcoma cells; AID 686970; HT-1080-NT fibrosarcoma viability, CellTiter-Glo ATP luminescence, 48 h; Potency, µM (top dose mostly 46.1 µM), for inactives: top-dose activity, negative = less viability, usual class: cytotoxic; 1.6% of 360,000 active;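 further: NT is the 2HG producing partner of a matched IDH1 knockdown line; potency means the concentration at half of the fitted maximal effect; 0% = DMSO-treated cells and -100% = media-only wells without cells; nearly all actives have a fitted effect of over 55% in size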
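HT-1080-NT; 750 cells/well; 5% FBS RPMI; 48 h compound, 37 degrees C; CellTiter-Glo luminescence; curve fitting and curve-class assignment.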
DT40 TDP1 no CPT: qHTS for Inhibitors of human tyrosyl-DNA phosphodiesterase 1 (TDP1): qHTS in cells in absence of CPT. DT40 Tdp1-/- hTDP1 cells, no CPT, ATP luminescence, 48 h. Potency, µM (titrated, usually from 46.2 µM), for inactives: at the highest dose activity change, negative = growth inhibition, most hits filed as inhibitors. 15% of 420,000 active; further: potency means the concentration at half of the fitted maximal effect; nearly all actives have a fitted effect of over 55% in size
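No-CPT arm: Tdp1-/-;hTDP1 DT40 cells (400/well) plus compounds, incubated ≥48 hr at 37 °C. Readout CellTiter-Glo luminescence.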
HT1080 IDH1KD tx: toxicity to HT-1080 IDH1 knockdown cells (counter line); HT-1080 IDH1 knockdown viability, ATP luminescence, 48 h; Potency, µM (series often up to 46.1 µM), inactives show at the top dose activity, negative = toxicity, actives largely listed as cytotoxic; 2% of 360,000 active;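 further: potency means the concentration at half of the fitted maximal effect; 0% = DMSO wells and -100% = cell-free medium wells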
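In this qHTS, HT-1080 cells depleted of IDH1 are exposed for 48 h at 37 °C to compound titrations. Toxicity is scored from CellTiter-Glo luminescence, with DMSO as full viability and medium alone as none.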
DT40 TDP1 CPT: growth inhibition of DT40 Tdp1-/-;hTDP1 cells with camptothecin (screen for TDP1 inhibitors); chicken DT40 Tdp1-/-;hTDP1 cells + 20 nM CPT, ATP luminescence, 48 h; 12% of 420,000 active; AID 686979; Potency, µM (series often up to 46.2 µM), without a hit: top-dose activity change, negative = growth inhibition, hits mostly inhibitors; further: potency means the concentration at half of the fitted maximal effect; nearly all actives have a fitted effect of over 55% in size
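Chicken DT40 Tdp1-/- cells stably complemented with human TDP1 were seeded at 400 cells/well in medium containing 20 nM camptothecin, exposed to pin-transferred compounds, and grown at 37 °C for at least 48 hr. Viability was read as ATP luminescence.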
IL-1B inflam inh: inhibitors of inflammasome signaling (IL-1 beta secretion); activity change, % at 57.5 µM; 4.7% of 360,000 active; THP-1 LPS/ATP IL-1B secretion, AlphaLISA, 16 h; stronger effect = lower value; in the data active means activity change below about -50%; inconclusive means mostly about -30% to -49%
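Secreted IL-1B measured by AlphaLISA bead assay after 16 h compound exposure of THP-1 cells; compounds (final up to 57.5 uM) added 1 h before LPS (250 ng/mL) and ATP (1.25 mM) stimulation; lower signal means less secretion.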
ALOX12 inh: inhibitors of human 12S-lipoxygenase ALOX12; P18054; purified 12hLO, xylenol orange hydroperoxide absorbance; Potency, µM (top dose mostly 108 µM), for inactives: at the top dose activity change, negative = inhibition, most hits filed as inhibitors; 1.1% of 580,000 active; further: potency means the concentration at half of the fitted maximal effect
Target sequence (P18054 whole entry, looked up): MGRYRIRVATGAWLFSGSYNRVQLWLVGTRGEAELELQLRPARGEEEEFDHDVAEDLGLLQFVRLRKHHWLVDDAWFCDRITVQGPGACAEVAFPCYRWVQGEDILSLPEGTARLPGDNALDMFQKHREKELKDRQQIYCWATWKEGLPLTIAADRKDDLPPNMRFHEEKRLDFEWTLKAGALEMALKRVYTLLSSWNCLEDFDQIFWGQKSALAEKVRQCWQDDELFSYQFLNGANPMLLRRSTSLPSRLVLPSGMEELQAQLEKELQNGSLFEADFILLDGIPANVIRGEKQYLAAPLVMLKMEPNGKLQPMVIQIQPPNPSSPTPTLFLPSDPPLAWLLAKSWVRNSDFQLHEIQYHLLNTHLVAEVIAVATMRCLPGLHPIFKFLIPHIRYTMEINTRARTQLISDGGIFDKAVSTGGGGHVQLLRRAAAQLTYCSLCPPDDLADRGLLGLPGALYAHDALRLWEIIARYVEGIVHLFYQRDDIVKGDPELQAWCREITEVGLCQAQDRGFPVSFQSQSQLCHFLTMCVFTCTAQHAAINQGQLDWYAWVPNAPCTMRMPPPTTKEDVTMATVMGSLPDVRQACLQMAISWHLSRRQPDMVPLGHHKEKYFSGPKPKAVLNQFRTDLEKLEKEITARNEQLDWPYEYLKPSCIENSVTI
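Purified human 12hLO (150 nM final) in 25 mM Hepes, 0.01% Triton X-100, pH 7.0 was preincubated 15 min at room temperature with compound. Then 40 uM arachidonic acid was added, 30 min. Hydroperoxide was read by Fe-XO absorbance ratio 573/405 nm.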
The depositor's hits bear a star; ? = inconclusive; . = no result shown; ! = repeats disagree; [ ] = remark or other dose. Unless noted, the call rests on the fitted dose curve; in most records, active means well fitted curve in the direction sought with a large enough effect; inconclusive means small, poorly fitted or top-dose-only effect, or another doubt; inactive means no such curve, though single readings can be large; an effect the other way counts as inactive or inconclusive. Unless noted, on the % scale 0 is the no-effect control and ±100 the full control effect.

SMILES	HT1080NT lethal	DT40 TDP1 no CPT	HT1080 IDH1KD tx	DT40 TDP1 CPT	IL-1B inflam inh	ALOX12 inh
COC(=O)c1ccc(OC(=O)c2ccc(OC)cc2)cc1	.	.	.	.	.	-6%
Cc1ccc(Cl)cc1N1CCN(C(=O)c2ccc(NC(=O)c3nsc4ccccc34)cc2)CC1	.	18µM*	.	?	.	-16%
O=c1[nH]n(Cc2ccccc2)c(=O)c2ccccc12	4%	8.9µM*	?	?	17	6%
CN(C)CCNC(=O)CCCn1c(=O)c2cccn2c2ccccc21	.	-3%	.	15%	.	0%
Cc1ccccc1OCC(O)CN1CCN(c2nccs2)CC1 (stereo unspecified)	.	.	.	.	.	7%
COc1cccc(NC(=O)C2CCCN(S(=O)(=O)c3cn(C)cn3)CCC(=O)NCC2)c1 (stereo unspecified)	.	.	.	.	.	34%
Cc1ccc(NC(=O)CSc2c3c(nc4ccccc24)CCCC3)cc1F	.	15µM*	.	?	.	-29%
O=C(NNC(=O)c1ccco1)c1ccco1	0%	-8%	2%	4%	-9	3%
CCCn1c(-c2cccs2)nc2ccccc21	-4%	-30%	?	-25%	-21	-12%
C=C1C(=O)[C@@]23[C@H](O)C[C@@H]4C(C)(C)CC[C@H](O)[C@]4(C)[C@@H]2C[C@H](O)[C@@H]1[C@H]3O	-29%	?	?	3.3µM*	?	17%
Fc1ccc(-[n+]2nc(Nc3ccccc3)sc2-c2c3ccccc3cc3ccccc23)cc1	21µM*	3.7µM*	23µM*	5.8µM*	-89*	?
CNC(=S)NNC(=O)CCn1nc(C)c(Br)c1C	11µM*	?	16µM*	?	0	21%
Cc1ccc(CNC(=O)CC2=C3CCCCC3NC2=O)cc1 (stereo unspecified)	.	.	.	.	.	4%
O=C(/C=C/c1ccccc1Cl)Nc1cccc(O)c1	-6%	?	-3%	?	-13	-5%
Oc1ccc(N=Nc2c(O)ccc3ccccc23)cc1	11µM*	?	?	18µM*	-51*	?
COc1cc(/C=C2/C(=O)ON=C2C)cc(Cl)c1O	23%	?	-14%	18µM*	3	?
N#CCC(=O)NN	.	-15%	.	-3%	.	-7%[22.9 µM]
Cn1c(SCC(=O)N2c3ccccc3CCc3ccccc32)nnc1-c1cc2ccccc2cc1O	-4%	15µM*	-6%	16µM*	?	-7%
CCOc1ccc(C(C(=O)NC2CCCC2)N(Cc2ccccc2)C(=O)c2nsc(Cl)c2Cl)cc1 (stereo unspecified)	?	18µM*	-27%	21µM*	?	-11%
COc1cccc(-c2nn(C)c3sc(C(=O)NCCc4ccc(Cl)cc4)cc23)c1	.	?	.	?	.	4%
COc1cc(Cl)ccc1OC1(C)CCN(Cc2ccccc2OC(F)F)C1 (stereo unspecified)	-15%	21µM*	-17%	21µM*	-5	-9%
CCOc1ccc(OCC)c(NC(=O)CSc2nc3c(c(=O)n(C)c(=O)n3C)n2C(C)C)c1	-46%	21µM*	4%[9.24 µM]	16µM*	-81*	0%
CCCn1c(N2CCN(C(=O)Nc3ccc(Cl)cc3)CC2)nc2ccccc21	-11%	23µM*	-20%	?	?	5%
CC(C)(C)OC(=O)NCCCCCNC(=O)c1[nH]cnc1C(=O)Nc1cccc(Cl)c1	11%	?	17%	?	-9	-14%
Cc1ccn2c(NC3CCCC3)c(-c3ccccn3)nc2c1	?	6.5µM*	?	18µM*	-96*	-26%
SMILES	HT1080NT lethal	DT40 TDP1 no CPT	HT1080 IDH1KD tx	DT40 TDP1 CPT	IL-1B inflam inh	ALOX12 inh
COc1ccc(NC(=O)N2CC[C@@]3(CCCN(C(=O)c4cccc(F)c4)C3)C2)cc1	.	-12%	.	?	.	-2%[57.4 µM]
CC(C)C(=O)Nc1c(C(=O)N2CCN(c3ccccc3F)CC2)oc2ccccc12	.	12µM*	.	10µM*	.	1%
CCN(CC)CC#CCC(C)(c1ccccc1)c1ccccc1	?	16µM*	?	?	?	0%
CSc1ccc(CNC(=O)c2cc3c(N(C)Cc4ccccc4)nc(C)cn3n2)cc1	.	.	.	.	.	33%
CCOC(=O)C1=C(C)N=C2SC(C(=O)OC)=CC(=O)N2C1c1ccc(F)cc1 (stereo unspecified)	0%	?	-18%	?	-61*	?
Cc1cc(NC(=O)CSc2nnc(-c3ccccc3)o2)no1	-9%	23µM*	-18%	?	-11	11%
COc1cc(OC)c(NC(=O)c2cnn(-c3ccccc3)c2-n2cccc2)cc1Cl	.	-22%	.	-3%	.	-24%
Cc1csc(NC(=O)C2CC(=O)N(Cc3ccco3)C2)n1 (stereo unspecified)	9%	-1%	3%	3%	23	7%
COc1cccc(-c2cc(C(=O)NN3CCOCC3)c3ccccc3n2)c1	5%	4.6µM*	13%	?	0	18%
O=C(Nc1ccc(Br)cc1Br)C1CC(=O)N(Cc2ccccc2)C1 (stereo unspecified)	1%	-26%	-3%	-19%	-56*	12%
CCc1cc(C(=O)NCC(c2cccs2)N2CCOCC2)sc1C (stereo unspecified)	-7%	23µM*	-8%	?	12	-2%
O=S(=O)(O)Oc1ccc(C(c2ccc(OS(=O)(=O)O)cc2)c2ccccn2)cc1	.	8%	.	-2%	.	.
COc1ccccc1OCCN1CSC(=S)N(C)C1	9.2µM*	1.8µM*	7.3µM*	1.2µM*	-107*	-22%
Cc1ccc(S(=O)(=O)N2CCN(c3ncnc4scc(-c5ccccc5)c34)CC2)cc1	10%	23µM*	19%	?	22	36%
CC(=O)N/N=C/c1cc(C(C)(C)C)cc(/C=N/NC(C)=O)c1O	-27%	26µM*	?	-29%	49	-13%
Cc1ccc(S(=O)(=O)/N=C2\C=C(Nc3cccc(C(=O)O)c3)C(=O)c3ccccc32)c(C)c1	10µM*	?	6.5µM*	?	-104*	?
